What all share (experiment): DAPPL (digital affinity profiling via proximity ligation, sequencing); 10 mM Tris-HCl pH 7.5, 50 mM NaCl, 1 mM DTT, 4% glycerol, room temperature, 30 min; GST-TFs on glutathione beads, 16-mer random dsDNA library, 0.1% formaldehyde crosslink after washing; high values mean tight binding
Holding throughout (conditions): protein: recombinant; tags: N-terminal GST; dsDNA, one strand shown

One assay addresses T1, ERF (Homo sapiens, UniProt P50548 1-548).
T1 sequence: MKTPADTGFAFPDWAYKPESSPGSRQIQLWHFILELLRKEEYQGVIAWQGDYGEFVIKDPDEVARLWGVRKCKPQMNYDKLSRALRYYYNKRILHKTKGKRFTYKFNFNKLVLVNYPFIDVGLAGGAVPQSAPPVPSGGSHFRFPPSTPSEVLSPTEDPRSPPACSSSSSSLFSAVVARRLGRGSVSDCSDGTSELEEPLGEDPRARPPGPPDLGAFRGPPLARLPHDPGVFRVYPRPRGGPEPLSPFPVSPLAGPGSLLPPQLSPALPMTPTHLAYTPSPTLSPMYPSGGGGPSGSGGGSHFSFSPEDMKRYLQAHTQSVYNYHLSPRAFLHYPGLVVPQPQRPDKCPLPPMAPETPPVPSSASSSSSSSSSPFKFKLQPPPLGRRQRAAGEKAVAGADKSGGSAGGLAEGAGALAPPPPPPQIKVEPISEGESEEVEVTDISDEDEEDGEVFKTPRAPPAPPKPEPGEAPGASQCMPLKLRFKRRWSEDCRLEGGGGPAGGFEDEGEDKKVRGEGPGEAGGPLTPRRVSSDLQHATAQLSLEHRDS
Put shortly: (§1)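 Beads coated with glutathione captured GST-fused human transcription factors that had been expressed in yeast, and the factors were then given DNA barcodes and pooled with a tag-only sample. The pools were incubated with 200 nmole of a random double-stranded 16-mer DNA library in Tris/NaCl/DTT/glycerol buffer for 30 min at room temperature, washed, crosslinked with 0.1% formaldehyde and proximity-ligated with BsaI/T4 ligase at 37 °C for 1 h. PCR amplification and Illumina NextSeq500 sequencing came last. Binding signal is each hexamer's read frequency for a factor divided by its frequency for the tag-only sample.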

The target of a further assay is T2, ETV3L (Homo sapiens, UniProt Q6ZN32 1-361).
T2 sequence: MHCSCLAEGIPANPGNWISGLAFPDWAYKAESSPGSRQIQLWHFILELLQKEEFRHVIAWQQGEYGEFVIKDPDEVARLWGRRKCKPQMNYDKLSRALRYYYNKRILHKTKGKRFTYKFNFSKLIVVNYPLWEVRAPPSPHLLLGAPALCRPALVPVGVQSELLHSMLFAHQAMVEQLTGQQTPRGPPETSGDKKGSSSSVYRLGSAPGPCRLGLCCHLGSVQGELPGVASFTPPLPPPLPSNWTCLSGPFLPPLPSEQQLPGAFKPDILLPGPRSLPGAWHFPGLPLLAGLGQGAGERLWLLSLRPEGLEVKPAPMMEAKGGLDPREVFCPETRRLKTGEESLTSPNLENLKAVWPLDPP
Put shortly: as §1

The target of another assay is T3, ETS2 (Homo sapiens, UniProt P15036 1-469).
T3 sequence: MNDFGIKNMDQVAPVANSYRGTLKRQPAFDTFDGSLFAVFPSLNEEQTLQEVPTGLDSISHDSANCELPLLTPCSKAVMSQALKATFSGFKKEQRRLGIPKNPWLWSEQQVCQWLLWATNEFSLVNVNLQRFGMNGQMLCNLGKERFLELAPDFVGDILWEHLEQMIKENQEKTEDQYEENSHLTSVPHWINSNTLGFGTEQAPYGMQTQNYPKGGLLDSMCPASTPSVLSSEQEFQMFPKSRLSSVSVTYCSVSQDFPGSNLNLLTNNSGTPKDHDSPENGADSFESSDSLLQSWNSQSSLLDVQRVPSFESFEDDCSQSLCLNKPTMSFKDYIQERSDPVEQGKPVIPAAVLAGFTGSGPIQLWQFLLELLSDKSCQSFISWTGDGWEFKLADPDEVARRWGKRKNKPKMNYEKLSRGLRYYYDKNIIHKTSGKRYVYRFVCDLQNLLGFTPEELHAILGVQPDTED
A digest of the protocol:
as §1

The target of a further assay is T4, SPDEF (Homo sapiens, UniProt O95238 1-335).
T4 sequence: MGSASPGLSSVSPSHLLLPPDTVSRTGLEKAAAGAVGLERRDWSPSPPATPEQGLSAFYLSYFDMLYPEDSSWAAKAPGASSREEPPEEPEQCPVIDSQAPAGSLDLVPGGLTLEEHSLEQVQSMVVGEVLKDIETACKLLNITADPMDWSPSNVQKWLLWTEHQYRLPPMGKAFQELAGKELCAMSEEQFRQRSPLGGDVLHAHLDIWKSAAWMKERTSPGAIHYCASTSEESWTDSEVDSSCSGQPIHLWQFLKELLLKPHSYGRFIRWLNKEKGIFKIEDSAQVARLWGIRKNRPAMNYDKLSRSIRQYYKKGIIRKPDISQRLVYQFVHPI
A digest of the protocol:
as §1

The target in another assay is T5, ETV7 (Homo sapiens, UniProt Q9Y603 1-341).
T5 sequence: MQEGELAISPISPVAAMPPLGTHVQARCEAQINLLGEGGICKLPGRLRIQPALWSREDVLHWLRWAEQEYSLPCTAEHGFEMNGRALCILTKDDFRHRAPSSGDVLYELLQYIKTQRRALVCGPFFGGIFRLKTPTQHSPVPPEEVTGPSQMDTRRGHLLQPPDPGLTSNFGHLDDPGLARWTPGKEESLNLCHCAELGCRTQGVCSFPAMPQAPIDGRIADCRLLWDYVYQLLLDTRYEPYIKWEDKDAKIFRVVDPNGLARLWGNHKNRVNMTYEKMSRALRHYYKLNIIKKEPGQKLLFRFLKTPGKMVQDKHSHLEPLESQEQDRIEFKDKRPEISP
Put shortly:
as §1

A further assay has as its target T6, ELF5 (Homo sapiens, UniProt Q9UKW6-2 1-255).
T6 sequence: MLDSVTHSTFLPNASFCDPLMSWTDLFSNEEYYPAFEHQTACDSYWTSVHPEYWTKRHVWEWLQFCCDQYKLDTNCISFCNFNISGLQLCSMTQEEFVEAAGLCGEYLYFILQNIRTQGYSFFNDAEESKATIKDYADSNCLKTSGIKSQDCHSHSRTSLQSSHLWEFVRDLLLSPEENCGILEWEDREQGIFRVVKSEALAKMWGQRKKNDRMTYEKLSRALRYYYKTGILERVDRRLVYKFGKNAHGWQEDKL
A digest of the protocol: as §1

The next assay has as its target T7, ETV3 (Homo sapiens, UniProt P41162-2 1-143).
T7 sequence: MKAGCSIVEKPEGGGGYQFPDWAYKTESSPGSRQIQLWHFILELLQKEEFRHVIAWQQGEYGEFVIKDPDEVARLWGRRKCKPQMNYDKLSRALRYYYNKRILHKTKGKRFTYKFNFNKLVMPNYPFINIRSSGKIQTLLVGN
Put shortly: as §1

Another assay concerns the target ETV6 (Homo sapiens, UniProt P41212 1-452). Put shortly: as §1

ETV6, sequence (P41212 whole entry): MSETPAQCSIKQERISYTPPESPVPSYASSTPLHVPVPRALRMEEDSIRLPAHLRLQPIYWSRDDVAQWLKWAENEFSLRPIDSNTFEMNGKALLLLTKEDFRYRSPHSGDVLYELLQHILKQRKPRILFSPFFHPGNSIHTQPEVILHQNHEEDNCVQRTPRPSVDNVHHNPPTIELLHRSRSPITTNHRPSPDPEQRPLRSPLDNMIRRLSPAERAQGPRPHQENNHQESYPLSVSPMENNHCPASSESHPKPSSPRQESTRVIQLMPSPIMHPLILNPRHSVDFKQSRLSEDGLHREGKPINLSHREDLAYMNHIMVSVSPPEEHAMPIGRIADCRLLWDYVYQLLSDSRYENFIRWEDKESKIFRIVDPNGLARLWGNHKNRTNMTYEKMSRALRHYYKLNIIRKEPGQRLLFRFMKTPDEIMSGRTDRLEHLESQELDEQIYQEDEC

Regarding TCAAGG, the binding signal in the assay with ERF was 1.09 fold enrichment (6-mer frequency, TF over GST control); in the assay with ETV3L, 1.03 fold enrichment (6-mer frequency, TF over GST control); with ETS2, 1.04 fold enrichment (6-mer frequency, TF over GST control); in the assay with SPDEF it was 1.12 fold enrichment (6-mer frequency, TF over GST control); with ETV7, 1.17 fold enrichment (6-mer frequency, TF over GST control); with ELF5, 1.14 fold enrichment (6-mer frequency, TF over GST control). The binding signal was 1.12 fold enrichment (6-mer frequency, TF over GST control) in the assay with ETV3 and 1.14 fold enrichment (6-mer frequency, TF over GST control) with ETV6.
Take AAGCGG: the binding signal with ERF was 1.08 fold enrichment (6-mer frequency, TF over GST control); in the assay with ETV3L, 1.17 fold enrichment (6-mer frequency, TF over GST control); with ETS2 it was 1.13 fold enrichment (6-mer frequency, TF over GST control); in the assay with SPDEF it was 1.08 fold enrichment (6-mer frequency, TF over GST control); with ETV7 it was 1.16 fold enrichment (6-mer frequency, TF over GST control); in the assay with ELF5, 1.13 fold enrichment (6-mer frequency, TF over GST control). For the same sequence, the binding signal with ETV3 is 1.15 fold enrichment (6-mer frequency, TF over GST control); with ETV6 it was 1.23 fold enrichment (6-mer frequency, TF over GST control).
Take AAATTC: the binding signal in the assay with ERF was 1.29 fold enrichment (6-mer frequency, TF over GST control); in the assay with ETV3L, 1.43 fold enrichment (6-mer frequency, TF over GST control); in the assay with ETS2 it was 1.33 fold enrichment (6-mer frequency, TF over GST control); in the assay with SPDEF, 1.34 fold enrichment (6-mer frequency, TF over GST control); with ETV7 it was 1.28 fold enrichment (6-mer frequency, TF over GST control); with ELF5 it was 1.4 fold enrichment (6-mer frequency, TF over GST control). The binding signal with ETV3 is 1.3 fold enrichment (6-mer frequency, TF over GST control); with ETV6 it was 1.31 fold enrichment (6-mer frequency, TF over GST control).
Take TGCATT: the binding signal in the assay with ERF is 1.45 fold enrichment (6-mer frequency, TF over GST control); with ETV3L, 1.39 fold enrichment (6-mer frequency, TF over GST control); with ETS2, 1.34 fold enrichment (6-mer frequency, TF over GST control); in the assay with SPDEF, 1.41 fold enrichment (6-mer frequency, TF over GST control); in the assay with ETV7, 1.22 fold enrichment (6-mer frequency, TF over GST control); with ELF5, 1.25 fold enrichment (6-mer frequency, TF over GST control). Besides, the binding signal with ETV3 is 1.34 fold enrichment (6-mer frequency, TF over GST control); with ETV6 it was 1.35 fold enrichment (6-mer frequency, TF over GST control).
Turning to GGGCTC, the binding signal is 1.28 fold enrichment (6-mer frequency, TF over GST control) with ERF; 1.32 fold enrichment (6-mer frequency, TF over GST control) with ETV3L; 1.14 fold enrichment (6-mer frequency, TF over GST control) with ETS2; 1.09 fold enrichment (6-mer frequency, TF over GST control) in the assay with SPDEF; 1.18 fold enrichment (6-mer frequency, TF over GST control) in the assay with ETV7; 1.12 fold enrichment (6-mer frequency, TF over GST control) with ELF5. The binding signal is 1.22 fold enrichment (6-mer frequency, TF over GST control) in the assay with ETV3 and 1.19 fold enrichment (6-mer frequency, TF over GST control) with ETV6.
For CCTCGT, the binding signal in the assay with ERF is 1.23 fold enrichment (6-mer frequency, TF over GST control); in the assay with ETV3L it was 1.2 fold enrichment (6-mer frequency, TF over GST control); in the assay with ETS2, 1.25 fold enrichment (6-mer frequency, TF over GST control); with SPDEF it was 1.19 fold enrichment (6-mer frequency, TF over GST control); with ETV7, 1.17 fold enrichment (6-mer frequency, TF over GST control); in the assay with ELF5 it was 1.4 fold enrichment (6-mer frequency, TF over GST control). Moreover, the binding signal in the assay with ETV3 is 1.27 fold enrichment (6-mer frequency, TF over GST control); with ETV6, 1.23 fold enrichment (6-mer frequency, TF over GST control).
As for TGGTTC, the binding signal with ERF is 1.34 fold enrichment (6-mer frequency, TF over GST control); with ETV3L, 1.36 fold enrichment (6-mer frequency, TF over GST control); in the assay with ETS2, 1.32 fold enrichment (6-mer frequency, TF over GST control); with SPDEF it was 1.35 fold enrichment (6-mer frequency, TF over GST control); in the assay with ETV7, 1.48 fold enrichment (6-mer frequency, TF over GST control); in the assay with ELF5, 1.41 fold enrichment (6-mer frequency, TF over GST control). In addition, the binding signal in the assay with ETV3 was 1.44 fold enrichment (6-mer frequency, TF over GST control); in the assay with ETV6 it was 1.32 fold enrichment (6-mer frequency, TF over GST control).
